In PubChem BioAssay AID1159580 (chemical genetic matrix, 2015):
Where “and” joins values, the source holds several entries; their conditions need not be identical. Equal entries are not always repeated. About 2,000 (36%) of roughly 5,500 compounds were called active. Not shown: some 18% with an inconclusive outcome. This is one part of the list. Values without a mark were called inactive. Cut-off read from the data, not from the text of the source: active = normalized growth mostly below about 0.91 (no sharp cut-off); inconclusive = no clear call, values can overlap the other calls; inactive = mostly above about 0.92.

Test: chemical genetic growth profiling, strain panel (AID 1159580);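 note: tested at 20 µM; growth read once vehicle control cultures reached saturation at 30 °C; 1 = growth at the plate median or of vehicle wells; lower values mean less growth of the strain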
Details: S. cerevisiae deletion strains, growth OD

**Q.** What does the source list for `CCCC(CCC)C(=O)O`?
**A.** normalized growth (locus YAL013W, strain DEP1, active compounds read low): 0.993 and 0.977; normalized growth (locus YAL021C, strain ccr4, active compounds read low): 1; normalized growth (locus YAL026C, strain drs2, active compounds read low): 1; normalized growth (locus YAL030W, strain snc1, active compounds read low): 1.01; normalized growth (locus YAL040C, strain CLN3, active compounds read low): 0.959; normalized growth (locus YBL061C, strain skt5, active compounds read low): 1; normalized growth (locus YBR009C, strain hhf1, active compounds read low): 1; normalized growth (locus YBR021W, strain FUR4, active compounds read low): 0.953; normalized growth (locus YBR023C, strain chs3, active compounds read low): 1.01; normalized growth (locus YBR171W, strain sec66, active compounds read low): 1.01; normalized growth (locus YBR229C, strain ROT2, active compounds read low): 0.992; normalized growth (locus YBR231C, strain swc5, active compounds read low): 1.01; normalized growth (locus YBR279W, strain paf1, active compounds read low): 1.02; normalized growth (locus YCL011C, strain gbp2, active compounds read low): 1.01; normalized growth (locus YCL016C, strain dcc1, active compounds read low): 1.01; normalized growth (locus YCL029C, strain bik1, active compounds read low): 0.954; normalized growth (locus YCL061C, strain MRC1 (second series), active compounds read low): 0.985; normalized growth (locus YCL061C, strain MRC1, active compounds read low): 1; normalized growth (locus YCL069W, strain vba3, active compounds read low): 1.02; normalized growth (locus YCR088W, strain abp1, active compounds read low): 1.01; normalized growth (locus YDL005C, strain med2, active compounds read low): 1.01; normalized growth (locus YDL035C, strain GPR1, active compounds read low): 1; normalized growth (locus YDL040C, strain nat1, active compounds read low): 1.01; normalized growth (locus YDL074C, strain BRE1, active compounds read low): 1; normalized growth (locus YDL101C, strain DUN1, active compounds read low): 1.01; normalized growth (locus YDL185W, strain tfp1, active compounds read low): 0.964; normalized growth (locus YDL192W, strain arf1, active compounds read low): 0.97; normalized growth (locus YDR001C, strain nth1, active compounds read low): 1.01; normalized growth (locus YDR069C, strain doa4, active compounds read low): 1.01; normalized growth (locus YDR101C, strain arx1, active compounds read low): 0.963; normalized growth (locus YDR137W, strain rgp1, active compounds read low): 0.985; normalized growth (locus YDR150W, strain NUM1, active compounds read low): 0.981; normalized growth (locus YDR159W, strain sac3, active compounds read low): 1.01; normalized growth (locus YDR162C, strain NBP2, active compounds read low): 1; normalized growth (locus YDR195W, strain ref2): 1.02; normalized growth (locus YDR297W, strain sur2, active compounds read low): 1; normalized growth (locus YDR318W, strain mcm21, active compounds read low): 0.97; normalized growth (locus YDR334W, strain swr1, active compounds read low): 1.02; normalized growth (locus YDR335W, strain msn5, active compounds read low): 1.01; normalized growth (locus YDR363W, strain ESC2, active compounds read low): 0.994; normalized growth (locus YDR388W, active compounds read low): 0.967; normalized growth (locus YDR392W, strain spt3, active compounds read low): 0.95; normalized growth (locus YDR502C, strain sam2, active compounds read low): 0.965; normalized growth (locus YEL003W, strain gim4, active compounds read low): 1.01; normalized growth (locus YEL037C, strain rad23, active compounds read low): 1.01; normalized growth (locus YEL061C, strain CIN8 (second series), active compounds read low): 1.01; normalized growth (locus YEL061C, strain CIN8, active compounds read low): 0.994; normalized growth (locus YER002W, strain NOP16, active compounds read low): 0.979; normalized growth (locus YER015W, strain faa2, active compounds read low): 1.02; normalized growth (locus YER016W, strain bim1, active compounds read low): 1; normalized growth (locus YER110C, active compounds read low): 0.985; normalized growth (locus YER111C, strain swi4, active compounds read low): 1.02; normalized growth (locus YER155C, strain BEM2 (second series), active compounds read low): 0.996; normalized growth (locus YER155C, strain BEM2, active compounds read low): 0.975; normalized growth (locus YER167W, strain BCK2, active compounds read low): 0.986; normalized growth (locus YFR010W, strain ubp6, active compounds read low): 1.02; normalized growth (locus YGL078C, strain dbp3, active compounds read low): 0.963; normalized growth (locus YGL086W, strain mad1, active compounds read low): 0.964; normalized growth (locus YGL167C, strain pmr1, active compounds read low): 1.01; normalized growth (locus YGL173C, strain kem1, active compounds read low): 1.01; normalized growth (locus YGL227W, strain vid30, active compounds read low): 1.01; normalized growth (locus YGL240W, strain doc1, active compounds read low): 1.01; normalized growth (locus YGL248W, strain PDE1, active compounds read low): 0.998; normalized growth (locus YGL253W, strain hxk2, active compounds read low): 1.01; normalized growth (locus YGR078C, strain PAC10, active compounds read low): 0.989; normalized growth (locus YGR135W, strain pre9, active compounds read low): 1; normalized growth (locus YGR252W, strain gcn5, active compounds read low): 0.967; normalized growth (locus YHR013C, strain ard1, active compounds read low): 1.03; normalized growth (locus YHR027C, strain rpn1, active compounds read low): 1.03; normalized growth (locus YHR030C, strain SLT2, active compounds read low): 0.987 and 0.951; normalized growth (locus YHR079C, strain IRE1 (second series), active compounds read low): 0.966; normalized growth (locus YHR079C, strain IRE1, active compounds read low): 0.951; normalized growth (locus YHR094C, strain hxt1, active compounds read low): 0.97; normalized growth (locus YHR129C, strain ARP1, active compounds read low): 0.994; normalized growth (locus YHR142W, strain chs7, active compounds read low): 1.03; normalized growth (locus YHR200W, strain rpn10, active compounds read low): 0.971; normalized growth (locus YIL066C, strain RNR3, active compounds read low): 0.992; normalized growth (locus YIL073C, strain SPO22, active compounds read low): 1.03; normalized growth (locus YIL125W, strain kgd1, active compounds read low): 0.92 (active); normalized growth (locus YIR030C, strain dcg1, active compounds read low): 0.966; normalized growth (locus YJL092W, strain hpr5, active compounds read low): 1.01; normalized growth (locus YJL095W, strain BCK1 (second series), active compounds read low): 1.01; normalized growth (locus YJL095W, strain BCK1, active compounds read low): 0.993 and 0.94; normalized growth (locus YJL115W, strain asf1, active compounds read low): 1.02; normalized growth (locus YJL129C, strain trk1, active compounds read low): 1.01; normalized growth (locus YJL134W, strain LCB3, active compounds read low): 0.993; normalized growth (locus YJL154C, strain vps35, active compounds read low): 1.01; normalized growth (locus YJL164C, strain tpk1, active compounds read low): 1; normalized growth (locus YJL166W, strain qcr8, active compounds read low): 1.01; normalized growth (locus YJL168C, strain set2, active compounds read low): 0.986; normalized growth (locus YJL187C, strain SWE1 (second series), active compounds read low): 0.992; normalized growth (locus YJL187C, strain SWE1, active compounds read low): 1.01; normalized growth (locus YJR043C, strain POL32, active compounds read low): 1.01; normalized growth (locus YJR066W, strain TOR1, active compounds read low): 0.926; normalized growth (locus YJR075W, strain HOC1, active compounds read low): 0.982; normalized growth (locus YKL009W, strain mrt4, active compounds read low): 0.977; normalized growth (locus YKL068W, active compounds read low): 0.91 (active); normalized growth (locus YKL085W, strain MDH1 (second series), active compounds read low): 0.918 (active); normalized growth (locus YKL085W, strain MDH1, active compounds read low): 0.918 (active); normalized growth (locus YKL160W, strain elf1, active compounds read low): 1; normalized growth (locus YKR001C, strain vps1, active compounds read low): 0.932; normalized growth (locus YKR026C, strain gcn3, active compounds read low): 1.01; normalized growth (locus YKR091W, strain srl3, active compounds read low): 1.01; normalized growth (locus YLL001W, strain dnm1, active compounds read low): 1; normalized growth (locus YLL026W, active compounds read low): 0.993; normalized growth (locus YLL041C, strain sdh2, active compounds read low): 1.01; normalized growth (locus YLR027C, strain aat2, active compounds read low): 1; normalized growth (locus YLR039C, strain RIC1, active compounds read low): 0.97; normalized growth (locus YLR058C, strain SHM2, active compounds read low): 0.999; normalized growth (locus YLR102C, strain apc9, active compounds read low): 0.977; normalized growth (locus YLR113W, strain HOG1, active compounds read low): 0.853 (active); normalized growth (locus YLR221C, strain rsa3, active compounds read low): 0.999; normalized growth (locus YLR258W, strain gsy2, active compounds read low): 1.01; normalized growth (locus YLR262C, strain YPT6 (second series), active compounds read low): 0.99; normalized growth (locus YLR262C, strain YPT6, active compounds read low): 0.945; normalized growth (locus YLR268W, strain sec22, active compounds read low): 0.961; normalized growth (locus YLR320W, strain mms22, active compounds read low): 1.01; normalized growth (locus YLR330W, strain CHS5, active compounds read low): 0.992; normalized growth (locus YLR342W, strain FKS1 (second series), active compounds read low): 1.01; normalized growth (locus YLR342W, strain FKS1, active compounds read low): 1.01; normalized growth (locus YLR357W, strain rsc2, active compounds read low): 1.06; normalized growth (locus YLR370C, strain arc18, active compounds read low): 1.01; normalized growth (locus YLR371W, strain rom2, active compounds read low): 0.975; normalized growth (locus YLR384C, strain iki3, active compounds read low): 1.01; normalized growth (locus YLR418C, strain cdc73, active compounds read low): 0.987; normalized growth (locus YML016C, strain PPZ1, active compounds read low): 0.992; normalized growth (locus YML032C, strain rad52, active compounds read low): 0.98; normalized growth (locus YML120C, strain ndi1, active compounds read low): 1; normalized growth (locus YML124C, strain tub3, active compounds read low): 0.95; normalized growth (locus YMR058W, strain fet3, active compounds read low): 1.01; normalized growth (locus YMR078C, strain ctf18, active compounds read low): 0.967; normalized growth (locus YMR125W, strain sto1, active compounds read low): 1.03; normalized growth (locus YMR129W, active compounds read low): 1.01; normalized growth (locus YMR205C, strain PFK2, active compounds read low): 1.02; normalized growth (locus YMR223W, strain ubp8, active compounds read low): 0.994; normalized growth (locus YMR231W, strain pep5, active compounds read low): 1.02; normalized growth (locus YMR263W, strain SAP30, active compounds read low): 0.999; normalized growth (locus YMR307W, strain GAS1, active compounds read low): 1.04; normalized growth (locus YNL067W, strain RPL9B, active compounds read low): 0.988; normalized growth (locus YNL071W, strain lat1, active compounds read low): 1.01; normalized growth (locus YNL128W, strain TEP1, active compounds read low): 1; normalized growth (locus YNL175C, strain NOP13, active compounds read low): 1; normalized growth (locus YNL183C, strain NPR1, active compounds read low): 0.931; normalized growth (locus YNL197C, strain WHI3, active compounds read low): 0.971; normalized growth (locus YNL209W, strain ssb2, active compounds read low): 1.01; normalized growth (locus YNL224C, strain SQS1, active compounds read low): 0.981; normalized growth (locus YNL233W, strain BNI4, active compounds read low): 0.977; normalized growth (locus YNL248C, strain rpa49, active compounds read low): 1.04; normalized growth (locus YNL250W, strain rad50, active compounds read low): 0.937; normalized growth (locus YNL271C, strain bni1, active compounds read low): 0.942; normalized growth (locus YNL298W, strain CLA4, active compounds read low): 0.969; normalized growth (locus YNL307C, strain MCK1, active compounds read low): 0.945; normalized growth (locus YNL322C, strain KRE1 (second series), active compounds read low): 1; normalized growth (locus YNL322C, strain KRE1, active compounds read low): 0.983 and 0.987; normalized growth (locus YNR049C, strain mso1, active compounds read low): 1.01; normalized growth (locus YNR052C, strain pop2, active compounds read low): 0.985; normalized growth (locus YOL006C, strain TOP1, active compounds read low): 1.05; normalized growth (locus YOL012C, strain htz1): 1.46; normalized growth (locus YOL147C, strain pex11, active compounds read low): 0.961; normalized growth (locus YOR001W, strain rrp6, active compounds read low): 1.01; normalized growth (locus YOR061W, strain CKA2, active compounds read low): 0.998; normalized growth (locus YOR069W, strain VPS5, active compounds read low): 0.985; normalized growth (locus YOR070C, strain gyp1, active compounds read low): 1.01; normalized growth (locus YOR080W, strain dia2, active compounds read low): 1.02; normalized growth (locus YOR083W, strain WHI5 (second series), active compounds read low): 0.985; normalized growth (locus YOR083W, strain WHI5, active compounds read low): 0.998; normalized growth (locus YOR106W, strain vam3, active compounds read low): 1.01; normalized growth (locus YOR136W, strain idh2, active compounds read low): 0.968; normalized growth (locus YOR144C, strain elg1, active compounds read low): 0.965; normalized growth (locus YOR184W, strain ser1, active compounds read low): 0.966; normalized growth (locus YOR231W, strain MKK1, active compounds read low): 0.935; normalized growth (locus YOR265W, strain rbl2, active compounds read low): 1.01; normalized growth (locus YOR270C, strain vph1, active compounds read low): 1.07; normalized growth (locus YOR290C, strain snf2, active compounds read low): 1; normalized growth (locus YOR316C, strain cot1, active compounds read low): 0.977; normalized growth (locus YPL051W, strain arl3, active compounds read low): 0.999; normalized growth (locus YPL055C, strain LGE1, active compounds read low): 1; normalized growth (locus YPL078C, strain atp4, active compounds read low): 1.01; normalized growth (locus YPL106C, strain sse1, active compounds read low): 1.01; normalized growth (locus YPL240C, strain hsp82, active compounds read low): 1.02; normalized growth (locus YPL256C, strain CLN2, active compounds read low): 0.882; normalized growth (locus YPR119W, strain clb2, active compounds read low): 0.976; normalized growth (locus YPR141C, strain kar3, active compounds read low): 0.871 (active); normalized growth (locus YPR163C, strain tif3, active compounds read low): 0.959; normalized growth (locus YPR167C, strain met16, active compounds read low): 0.973; normalized growth (strain wtn01, active compounds read low): 0.954
